Assay [1] addresses Lysosomal acid glucosylceramidase (Homo sapiens) (UniProt P04062). Kind of assay: Glucocerebrosidase-p2 (AID 348; in the data active means potency below about 10 µM; further: potency means the concentration at half of the fitted maximal effect). The note with it: purified GBA, blue fluorogenic substrate, 40 min. Summed up: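 Normal human glucocerebrosidase (0.2 nM) with blue fluorogenic substrate (80 uM final) in citrate/phosphate pH 5.9 with 10mM sodium taurocholate, 0.01% tween-20; 40 min RT, NaOH/glycine stop; fluorescence Ex 365/Em 440; AC50 from a titration from 0.6 nM upwards.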

In assay [2] the target is Cytochrome P450 1A2 (Homo sapiens) (UniProt P05177). Kind of assay: p450-cyp1a2 (AID 410; calls by dose curve; further: potency means the concentration at half of the fitted maximal effect). Summed up:
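20nM CYP1A2, 100uM Luciferin-ME (=Km), 100mM KPO4; cpd 10 min RT; +NADPH regen, 60 min RT; stop/detect 20 min; luminescence. Normalized to furafylline 57 uM = full inhibition.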

The target in assay [3] is Glucocorticoid receptor (Homo sapiens) (UniProt P04150). Put plainly: GR-EFC Redistribution (AID 451; calls by dose curve; further: potency means the concentration at half of the fitted maximal effect). The note with it: CHO-K1 GR-EFC translocation, beta-gal luminescence, 2 h. Put shortly:
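Translocation of GR-ED fusion to nuclear EA restores b-gal, read by luminescence after 1 h room-temperature detection. Engineered CHO-K1 biosensor cells, 1,000/well, exposed 2 h at 37 C to titrations up to 46 uM final.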

Assay [4] concerns the target Mitogen-activated protein kinase 10 (Mus musculus) (UniProt Q61831). Put plainly: JNK3 AlphaScreen Assay (AID 530; active means well fitted curve in either direction with a large enough effect, not every such curve was filed as active;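 further: kinase came from lysate of stimulated human HepG2 cells; signal reports phosphorylation of biotinylated GST-cJun 1-79 at Ser73 with 10 µM ATP; series mostly up to about 57 µM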). Summed up:
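Kinase buffer: 20 mM Tris-HCl pH 7.6, 10 mM MgCl2, 1 mM DTT, 0.1 mM Na3VO4, 0.01% Tween-20; ATP 10 uM. Substrate biotin-GST-cJun(1-79), enzyme from activated HepG2 lysates. Detection by Ser73 phospho-antibody AlphaScreen.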

Assay [5] has as its target Cytochrome P450 3A4 (Homo sapiens) (UniProt P08684). Put plainly: qHTS Assay for Activators of Cytochrome P450 3A4 (AID 885). Further: nearly all actives have a fitted effect of over 65% in size. Summed up: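 Luminescent readout of luciferin formed from 25 uM Luciferin-PPXE (KM level) by 20 nM CYP3A4 in 200 mM KPO4, with 60 min NADPH-driven reaction at room temperature after 10 min compound exposure. Ketoconazole (57 uM) defined 100% inhibition.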

Assay [6] addresses Dual specificity protein kinase CLK4 (Homo sapiens) (UniProt Q9HAZ1). Kind of assay: qHTS Assay for Inhibitors of CDC-like Kinase 4 (Kinase-Glo Assay) (AID 1770). Further: potency means the concentration at half of the fitted maximal effect; nearly all actives have a fitted effect of over 65% in size. Put shortly: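 Substrate mix (RS peptide 100 uM, ATP 1 uM) dispensed, compound pinned in, then Clk4 added to 25 nM final. Incubated 4.5 h at RT; Kinase-Glo reagent added, luminescence read after 5 min.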
Assay [7] shares this target. Kind of assay: qHTS Assay for Inhibitors of CDC-like Kinase 4 (ADP-Glo Assay) (AID 1771). Further: potency means the concentration at half of the fitted maximal effect; nearly all actives have a fitted effect of over 70% in size. Put shortly: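 25 nM Clk4, 100 uM RS peptide, 1 uM ATP (final); 2 mM MgCl2, 0.5 mM EGTA, 2.5 mM DTT, 0.01% Triton X-100; 1 hr RT. ADP-Glo readout: ATP depletion 45 min, conversion/luciferase 30 min, luminescence.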
Assay [8] concerns the target Ubiquitin carboxyl-terminal hydrolase 1 (Homo sapiens) (UniProt O94782). Kind of assay: Inhibitors of USP1/UAF1: Pilot qHTS (AID 504865).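 Further: rhodamine fluorescence freed from ubiquitin-rhodamine substrate followed over time; top concentration of the series differs between compounds; nearly all actives have a fitted effect of over 35% in size.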 Summed up: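 In 50mM HEPES pH 7.8 containing 0.5mM EDTA, 1mM TCEP, 0.1 mg/ml BSA and 0.01% Tween-20, 1nM USP1/UAF1 is exposed to compound for 15 min, then Ub-Rho (150nM final) is added and fluorescence is read over time.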
Assay [9] can be described thus: Primary qHTS for small molecule stabilizers of the endoplasmic reticulum resident proteome: Secreted ER Calcium Modulated Protein (SERCaMP) assay (AID 1508630). Summed up: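 The SH-SY5Y reporter protocol was run at 3 concentrations up to 38.3 uM (primary) or 11 concentrations (follow-up): 16 h compound, 100 nM thapsigargin for 4 h, then extracellular luciferase luminescence.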

Structures are written as SMILES. Values without a mark were called inactive. Results filed as inconclusive are left out. Activity calls are given as the source filed them. Unless noted, the call rests on the fitted dose curve; in most records, active means well fitted curve in the direction sought with a large enough effect; inconclusive means small, poorly fitted or top-dose-only effect, or another doubt; inactive means no such curve, though single readings can be large; an effect the other way counts as inactive or inconclusive. A value given as a limit tells only on which side of the number the result lay.

Chain of Dual specificity protein kinase CLK4 (Homo sapiens) (Q9HAZ1 whole entry, looked up): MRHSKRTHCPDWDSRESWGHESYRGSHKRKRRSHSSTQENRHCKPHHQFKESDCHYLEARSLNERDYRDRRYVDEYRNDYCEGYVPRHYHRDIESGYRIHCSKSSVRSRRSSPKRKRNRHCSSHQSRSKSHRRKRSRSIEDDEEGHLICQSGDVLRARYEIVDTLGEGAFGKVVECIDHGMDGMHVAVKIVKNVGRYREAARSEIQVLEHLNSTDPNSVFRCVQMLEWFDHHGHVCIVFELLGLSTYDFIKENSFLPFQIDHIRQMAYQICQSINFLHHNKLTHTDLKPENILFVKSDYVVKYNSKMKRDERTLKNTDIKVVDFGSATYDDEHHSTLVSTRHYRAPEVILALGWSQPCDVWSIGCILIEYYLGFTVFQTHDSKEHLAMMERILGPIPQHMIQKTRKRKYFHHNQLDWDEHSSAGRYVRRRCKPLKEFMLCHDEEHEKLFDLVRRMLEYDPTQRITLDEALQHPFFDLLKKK
Chain of Cytochrome P450 3A4 (Homo sapiens) (P08684 whole entry, looked up): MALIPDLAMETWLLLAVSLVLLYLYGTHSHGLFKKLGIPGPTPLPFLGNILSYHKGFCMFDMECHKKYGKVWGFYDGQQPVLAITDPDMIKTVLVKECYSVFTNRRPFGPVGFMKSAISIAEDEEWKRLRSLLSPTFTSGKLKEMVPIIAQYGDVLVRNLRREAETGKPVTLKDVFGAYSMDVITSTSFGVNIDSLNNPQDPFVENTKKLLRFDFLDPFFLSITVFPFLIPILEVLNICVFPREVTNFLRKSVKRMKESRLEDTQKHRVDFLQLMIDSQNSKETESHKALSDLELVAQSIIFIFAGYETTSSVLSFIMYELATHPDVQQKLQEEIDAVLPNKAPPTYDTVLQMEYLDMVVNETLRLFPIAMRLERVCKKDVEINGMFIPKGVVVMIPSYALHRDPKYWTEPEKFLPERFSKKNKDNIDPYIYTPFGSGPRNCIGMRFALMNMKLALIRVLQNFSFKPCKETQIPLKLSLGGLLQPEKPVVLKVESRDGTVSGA
Chain of Ubiquitin carboxyl-terminal hydrolase 1 (Homo sapiens) (O94782 whole entry, looked up): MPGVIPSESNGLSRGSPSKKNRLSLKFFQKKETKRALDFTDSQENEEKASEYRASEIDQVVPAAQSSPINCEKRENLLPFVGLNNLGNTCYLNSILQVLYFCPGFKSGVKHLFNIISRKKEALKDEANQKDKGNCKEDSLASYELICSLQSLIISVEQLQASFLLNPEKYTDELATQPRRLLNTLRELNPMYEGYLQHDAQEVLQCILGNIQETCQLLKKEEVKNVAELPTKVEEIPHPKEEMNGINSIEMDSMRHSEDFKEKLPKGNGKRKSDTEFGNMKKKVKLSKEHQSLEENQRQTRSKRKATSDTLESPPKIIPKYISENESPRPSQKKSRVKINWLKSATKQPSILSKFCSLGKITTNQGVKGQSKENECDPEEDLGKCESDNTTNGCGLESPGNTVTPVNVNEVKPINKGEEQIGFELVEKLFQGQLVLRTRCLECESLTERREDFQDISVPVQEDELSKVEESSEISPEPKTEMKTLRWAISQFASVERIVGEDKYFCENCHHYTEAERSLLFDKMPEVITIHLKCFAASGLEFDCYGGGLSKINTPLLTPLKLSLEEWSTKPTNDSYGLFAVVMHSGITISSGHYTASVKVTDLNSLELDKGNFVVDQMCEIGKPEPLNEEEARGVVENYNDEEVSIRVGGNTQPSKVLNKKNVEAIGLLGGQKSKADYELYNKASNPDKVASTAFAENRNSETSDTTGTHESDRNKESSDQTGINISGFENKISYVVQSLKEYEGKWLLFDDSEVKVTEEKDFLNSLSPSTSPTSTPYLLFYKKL
Chain of Cytochrome P450 1A2 (Homo sapiens) (P05177 whole entry, looked up): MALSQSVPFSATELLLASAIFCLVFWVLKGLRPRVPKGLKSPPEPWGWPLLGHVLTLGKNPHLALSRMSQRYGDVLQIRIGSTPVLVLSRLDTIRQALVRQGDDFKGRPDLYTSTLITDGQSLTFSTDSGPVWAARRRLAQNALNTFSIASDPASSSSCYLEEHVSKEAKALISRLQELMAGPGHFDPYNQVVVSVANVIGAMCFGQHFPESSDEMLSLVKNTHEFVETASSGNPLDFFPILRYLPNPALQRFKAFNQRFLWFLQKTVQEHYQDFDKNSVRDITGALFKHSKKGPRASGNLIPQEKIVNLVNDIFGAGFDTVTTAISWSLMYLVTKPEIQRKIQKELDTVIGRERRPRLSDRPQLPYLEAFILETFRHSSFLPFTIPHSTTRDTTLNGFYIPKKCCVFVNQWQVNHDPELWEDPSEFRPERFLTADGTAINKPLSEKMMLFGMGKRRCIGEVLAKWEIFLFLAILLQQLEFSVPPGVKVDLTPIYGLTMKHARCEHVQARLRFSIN
Chain of Glucocorticoid receptor (Homo sapiens) (P04150 whole entry, looked up, the tested form may be a part): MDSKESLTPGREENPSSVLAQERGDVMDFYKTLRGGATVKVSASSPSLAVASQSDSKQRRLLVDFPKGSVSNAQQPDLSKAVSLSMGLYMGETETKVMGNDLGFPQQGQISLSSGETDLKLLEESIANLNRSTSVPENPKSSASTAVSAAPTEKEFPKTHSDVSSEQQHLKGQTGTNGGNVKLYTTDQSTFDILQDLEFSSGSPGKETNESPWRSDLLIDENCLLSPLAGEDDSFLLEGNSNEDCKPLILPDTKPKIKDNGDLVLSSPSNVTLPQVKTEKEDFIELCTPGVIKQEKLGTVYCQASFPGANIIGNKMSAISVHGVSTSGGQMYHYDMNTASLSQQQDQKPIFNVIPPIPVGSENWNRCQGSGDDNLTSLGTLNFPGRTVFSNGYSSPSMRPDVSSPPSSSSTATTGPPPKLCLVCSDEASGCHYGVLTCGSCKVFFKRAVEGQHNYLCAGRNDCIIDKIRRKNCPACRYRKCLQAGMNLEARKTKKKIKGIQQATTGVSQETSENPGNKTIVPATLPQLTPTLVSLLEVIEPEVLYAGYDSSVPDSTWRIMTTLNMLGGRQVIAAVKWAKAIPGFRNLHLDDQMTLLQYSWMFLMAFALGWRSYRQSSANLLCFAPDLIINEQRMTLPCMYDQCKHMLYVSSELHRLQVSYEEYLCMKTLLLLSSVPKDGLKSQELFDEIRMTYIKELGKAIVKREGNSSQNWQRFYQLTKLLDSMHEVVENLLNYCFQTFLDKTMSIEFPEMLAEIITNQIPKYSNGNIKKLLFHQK
Chain of Lysosomal acid glucosylceramidase (Homo sapiens) (P04062 whole entry, looked up): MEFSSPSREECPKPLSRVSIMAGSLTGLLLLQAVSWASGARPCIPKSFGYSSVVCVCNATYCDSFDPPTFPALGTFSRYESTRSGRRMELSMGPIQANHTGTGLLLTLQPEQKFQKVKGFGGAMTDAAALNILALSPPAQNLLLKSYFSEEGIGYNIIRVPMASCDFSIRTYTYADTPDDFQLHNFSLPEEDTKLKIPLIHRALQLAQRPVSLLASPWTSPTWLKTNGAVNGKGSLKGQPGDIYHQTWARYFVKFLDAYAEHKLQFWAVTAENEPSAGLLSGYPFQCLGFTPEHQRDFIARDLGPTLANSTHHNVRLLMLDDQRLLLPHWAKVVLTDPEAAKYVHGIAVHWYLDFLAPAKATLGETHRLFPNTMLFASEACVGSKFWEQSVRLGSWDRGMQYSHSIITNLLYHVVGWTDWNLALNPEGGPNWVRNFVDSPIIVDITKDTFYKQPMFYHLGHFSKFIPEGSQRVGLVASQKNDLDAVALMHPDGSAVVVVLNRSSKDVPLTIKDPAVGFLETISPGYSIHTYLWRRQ

For the compound `O=c1cnc2cnc(Nc3ccccc3)nc2n1Cc1cccs1`, the Potency in assay [1] was above 11400 nM; in [2], 1000 nM (active); in [3], above 46000 nM; in [6], 1410 nM (active); in assay [7] it was 2000 nM (active). Besides, in assay [4], the call was inactive. Moreover, the Potency entry in assay [5], in assay [8] and in assay [9] was “inactive” throughout.
